TRPM1 prom inh – inhibitors of MITF-driven TRPM1 promoter in melanoma cells | SK-MEL-5 TRPM1 promoter luciferase, 24 h | inhibition, % at 12.5 µM | actives 0.83% (n = 330,000);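 active means mean inhibition across replicates of 60% or more, whatever share of single replicates reaches that level; inconclusive means some that reach 60%, reason not given; inactive means mean inhibition across replicates below 60%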
Shn3 3UTR inh – inhibitors of Schnurri-3 3'UTR reporter in osteoblasts. Clone20 osteoblast Shn3 3'UTR firefly luciferase, 24 h. inhibition, % at 12.5 µM. actives 0.52% (n = 360,000);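 active means mean inhibition of at least 75% with every replicate also reaching 75%; inconclusive means mean inhibition at least 75% but some replicate below; inactive means mean inhibition below 75%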
EBV LMP1 NFkB – inhibitors of Epstein-Barr LMP1-induced NF-kappaB reporter; LMP1-induced NF-kappaB luciferase reporter cells, luminescence; inhibition, % at 12.5 µM; actives 0.69% (n = 350,000); in the data active means inhibition above about 41%; inconclusive means no clear call, values can overlap the other calls
PAX8 reporter – inhibitors of PAX8 transcriptional activity in RMG-I cells. actives 1.2% (n = 360,000). RMG-I TPO-luciferase reporter, SteadyGlo, 24 h. inhibition, % at 12.6 µM;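 active means mean replicate inhibition at least 60% with every replicate also reaching 60%; inconclusive means only one of the two criteria is met; inactive means mean below 60% and not all replicates reaching 60%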;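 further: luciferase light reporting Pax8 driven TPO promoter activity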
aSyn UTR inh – 5' untranslated region of α-synuclein, MLPCN primary screen. actives 0.82% (n = 300,000). alpha-synuclein 5'UTR reporter, inhibitor activity. inhibition, % (tested at 7.5 µM); in the data active means inhibition above about 60%; inconclusive means no clear call, values can overlap the other calls;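 further: H4 neuroglioblastoma cells stably carrying SNCA 5'UTR luciferase fusion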
Of the large screens only hits and unclear results are named; the others gave an inactive call; ! = not active in a repeat. The list is not random: actives were taken first. Their share in the collection is about 2.1%.

CCN(CC)C(=O)c1[nH]cnc1C(=O)N[C@@H](CCCCNC(=O)OC(C)(C)C)C(=O)OC(C)(C)C	none
COc1cccc(-c2ccc3c(c2)[C@@H]2[C@@H](CCN2S(=O)(=O)c2ccccc2C)[C@H](CO)N3C)c1	PAX8 reporter 81.9 (no result: TRPM1 prom inh, Shn3 3UTR inh, EBV LMP1 NFkB, aSyn UTR inh)
C=CCOc1nc(-c2ccccc2Cl)nc2ccccc12	aSyn UTR inh 72.1
C=CCC[C@H](Cc1ccc(F)cc1)C(=O)OC[C@@H](Cc1c[nH]c2ccccc12)NC(=O)[C@H](CC=C)CC(=O)NCCO	none (no result: aSyn UTR inh)
O=C(COC(=O)c1ccc(Cl)nc1)Nc1cccnc1Cl	none
O=C1N[C@H](Cc2ccccc2)COC(=O)[C@@H](Cc2ccc(F)cc2)CC/C=C/C[C@H]1CC(=O)N(CCO)Cc1ccccc1	none (no result: aSyn UTR inh)
CC(=O)Nc1ccc(NS(=O)(=O)c2ccc(-c3cnc(C4CC4)o3)cc2)cc1	none
OCCN1CCN(C2Cc3cc(Cl)ccc3Sc3ccc(Cl)cc32)CC1 (stereo not drawn) (tested in a mixture with another compound)	none (no result: PAX8 reporter)
Cc1cc(C2CCCCC2)n(O)c(=O)c1	TRPM1 prom inh 78.2, PAX8 reporter 73.3 (no result: aSyn UTR inh)
CC(C)(C)OC(=O)NCCCC[C@H](NC(=O)c1nc[nH]c1C(=O)NC(c1ccccc1)c1ccccc1)C(=O)OC(C)(C)C	PAX8 reporter 79.6
C/C(=N\NC(=O)COc1ccccc1-c1ccccc1)c1ccccn1	TRPM1 prom inh 83.9, Shn3 3UTR inh 97.7, EBV LMP1 NFkB 41.0, PAX8 reporter 81.1, aSyn UTR inh 114.0
COc1ccc(Cl)cc1N/C(N)=N/c1nc(C)cc(=O)[nH]1	none
COc1ccc(S(=O)(=O)Nc2ccc3c(c2)C(=O)N([C@H](C)CO)C[C@H](C)[C@@H](CN(C)Cc2ccc(C(F)(F)F)cc2)OCCCC[C@H](C)O3)cc1	PAX8 reporter 104.2 (no result: TRPM1 prom inh, Shn3 3UTR inh, EBV LMP1 NFkB, aSyn UTR inh)
CCC(=O)Nc1cccc(-c2ccc(N3CCC(C)CC3)nn2)c1	none
COc1ccc(S(=O)(=O)N2CCOCC2)cc1NC(=O)COC(=O)C1CCC1	none (no result: aSyn UTR inh)
CCn1c2ccccc2c2cc(/C=N/n3cn[nH]c3=S)ccc21	EBV LMP1 NFkB 80.2 (no result: PAX8 reporter)
C[C@@H]1CCCCO[C@@H](CN(C)C(=O)NC2CCCCC2)[C@@H](C)CN([C@H](C)CO)C(=O)c2cc(NC(=O)Nc3ccc(C(F)(F)F)cc3)ccc2O1	none (no result: TRPM1 prom inh, Shn3 3UTR inh, EBV LMP1 NFkB, aSyn UTR inh)
C/C(=N\NC(=O)COc1ccccc1-c1ccccc1)c1cccnc1	none
Cc1nn(-c2ccccc2)c(C)c1C(=O)NCc1ccc(S(N)(=O)=O)cc1	none
O=C1c2cc(F)ccc2-n2c1nc1ccccc1c2=O	TRPM1 prom inh 98.3, aSyn UTR inh 65.8
CN1c2ccc(C3=CCCCC3)cc2[C@@H]2[C@@H](CCN2C(=O)c2ccccc2F)[C@@H]1CO	none (no result: TRPM1 prom inh, Shn3 3UTR inh, EBV LMP1 NFkB, aSyn UTR inh)
COCC(=O)N(C)C[C@@H]1Oc2cc(C#CCC3CCCC3)ccc2S(=O)(=O)N([C@@H](C)CO)C[C@H]1C	PAX8 reporter 71 (no result: TRPM1 prom inh, Shn3 3UTR inh, EBV LMP1 NFkB, aSyn UTR inh)
COCC1CCN(C(=O)c2cc(COc3ccc4ncccc4c3)on2)CC1	Shn3 3UTR inh 85.6
COc1ccc2c(c1)c(CC(=O)Nc1nnc(C3CC3)s1)c(C)n2C(=O)c1ccc(Cl)cc1	EBV LMP1 NFkB 48
COc1cc(/C=C/C(=O)N2CCC=CC2=O)cc(OC)c1OC	TRPM1 prom inh 92, PAX8 reporter 105 (no result: aSyn UTR inh)
O=C(Nc1ccc2c(c1)OCO2)N1CCN(C/C=C/c2ccccc2)CC1	none (no result: PAX8 reporter)
C[C@@H]1CN([C@@H](C)CO)C(=O)c2c(c3ccccc3n2C)-c2ccccc2CO[C@@H]1CN(C)C(=O)CCN(C)C	none (no result: TRPM1 prom inh, Shn3 3UTR inh, EBV LMP1 NFkB, aSyn UTR inh)
COc1ccc(Nc2nc(-c3ccccc3)nc3ccccc23)cc1S(=O)(=O)N1CCOCC1	PAX8 reporter 65 (no result: Shn3 3UTR inh)
O=C(CC1SC(=Nc2cccc3ccccc23)N(Cc2ccccn2)C1=O)Nc1ccccc1Br (stereo not drawn)	PAX8 reporter 96
Cc1ccc(S(=O)(=O)c2ncccc2N)cc1	none
Nc1nc(Nc2cccc3ccccc23)nc(C2CCCC2=O)n1 (stereo not drawn)	none (no result: TRPM1 prom inh, Shn3 3UTR inh, EBV LMP1 NFkB)
CC(C)CC#Cc1ccc([C@H]2[C@@H](CO)N3CCCCN(C(=O)c4ccc5c(c4)OCO5)C[C@@H]23)cc1	none (no result: TRPM1 prom inh, Shn3 3UTR inh, EBV LMP1 NFkB, aSyn UTR inh)
C[C@H]1CN([C@@H](C)CO)C(=O)c2cccc(NS(=O)(=O)c3ccccc3)c2O[C@H]1CN(C)CC1CC1	none (no result: TRPM1 prom inh, Shn3 3UTR inh, EBV LMP1 NFkB, aSyn UTR inh)
C=C(C(=O)c1ccccc1)C(C)CC(=O)c1ccccc1 (stereo not drawn)	PAX8 reporter 62
COc1ccc(C(=O)Oc2c(CN3CCOCC3)cc(Cl)c3cccnc23)cc1OC	none (no result: TRPM1 prom inh, Shn3 3UTR inh, EBV LMP1 NFkB)
Oc1c(C(c2cccs2)N2CCN(c3ccccc3)CC2)sc2ncnn12 (stereo not drawn)	none
CNC[C@H](Cc1ccccc1)NC[C@@H](Cc1cccc2ccccc12)NCCc1ccc(C)cc1	aSyn UTR inh 123
COc1ccc2nc(NN=C(C)c3ccccn3)cc(C)c2c1	TRPM1 prom inh 77.1, Shn3 3UTR inh 86.3, EBV LMP1 NFkB 79.3 (no result: aSyn UTR inh)
N#Cc1ccc(-c2ccc(C3[C@@H]4CN(C(=O)c5ccc6c(c5)OCO6)C[C@H]3N4)cc2)cc1 (stereo partly drawn)	PAX8 reporter 90.9! (no result: TRPM1 prom inh, Shn3 3UTR inh, EBV LMP1 NFkB, aSyn UTR inh)
COc1ccc(/C=C2\CCc3ccccc3C2=O)cc1CN1CCOCC1	aSyn UTR inh 62.5
COc1ccc([Si](C)(C)[C@@H]2[C@@H](CCO)O[C@]3(C(=O)N4c5c(cc(OC)cc53)C(C)=CC4(C)C)[C@H]2C)cc1	PAX8 reporter 106.2 (no result: TRPM1 prom inh, Shn3 3UTR inh, EBV LMP1 NFkB, aSyn UTR inh)
COc1ccc(S(=O)(=O)N2CCC(C(=O)NC3CC3)CC2)cc1C	none
CC(C)(C)c1ccc(C(=O)Nc2ccc(CC(=O)O)cc2)o1	TRPM1 prom inh 73, EBV LMP1 NFkB 72, aSyn UTR inh 111 (no result: PAX8 reporter)
CN(Cc1nccn1C)C(=O)c1ccc(OC2CCN(CCc3ccccc3)CC2)cc1	none
CN1CCN(C(=O)C2=C[C@@H](C(C)(C)C)C[C@@H](OCc3ccc(CO)cc3)O2)CC1	EBV LMP1 NFkB 55.4
COc1ccc(N=Nc2ccc(O)c3ncccc23)cc1	TRPM1 prom inh 69, Shn3 3UTR inh 91, EBV LMP1 NFkB inconclusive
O=C(Nc1ccc(C(F)(F)F)cc1)Nc1ccc2c(c1)[C@H]1C[C@H](CC(=O)N3CCc4ccccc4C3)O[C@H](CO)[C@H]1O2	PAX8 reporter 82.4 (no result: TRPM1 prom inh, Shn3 3UTR inh, EBV LMP1 NFkB, aSyn UTR inh)
O=C(NCc1ccccc1Cl)C1CCC(=O)N(C2CC2)C1 (stereo not drawn)	none
CCOC(=O)Cn1c2c(c(=N)c3ccccc31)CCC2	none (no result: PAX8 reporter)
CC(=O)C1(C)CCC2C3C=C(C)C4=CC(=O)CCC4(C)C3CCC21C (stereo not drawn)	Shn3 3UTR inh 87 (no result: aSyn UTR inh)
COc1cccc2sc(N(CCCN(C)C)C(=O)c3ccc(S(=O)(=O)N4CCc5ccccc5C4)cc3)nc12	aSyn UTR inh 94.2 (no result: EBV LMP1 NFkB)
CC(C)(C)c1ccc(-n2ncc3c2CCCC3NC(=O)CCN2CCCC2=O)cc1 (stereo not drawn)	Shn3 3UTR inh 88.0

Screens (PubChem BioAssay)
